Only a selection was taken, and hits are over-represented in it overall.
CHX counter: Cycloheximide Counterscreen for Small Molecule Inhibitors of Shiga Toxin | cell reporter, cycloheximide protein synthesis inhibition counterscreen | max response, % | 300,000 tested, 12% active | AID 2314, 2010; in the data active means max response mostly above about 13%, no sharp cut-off; inactive means mostly below about 14%; further: read at 38.3 µM for the half of the compounds with a filed dose; 0% is about no effect
Shiga toxin inh: A qHTS for Small Molecule Inhibitors of Shiga Toxin; 290,000 tested, 9.2% active; inhibition, % at 38.7 µM; Vero cells, Shiga toxin protein synthesis inhibition reporter; AID 2315, 2010; in the data active means inhibition mostly above about 28%, no sharp cut-off; inactive means mostly below about 43%; further: 0% is about no effect
LmPK inhibitor: qHTS Assay for Inhibitors of Leishmania Mexicana Pyruvate Kinase (LmPK); purified LmPK, Kinase-Glo ATP luminescence, 1 h; Potency, µM (highest dose often 57.5 µM), without a hit: top-dose activity change, negative = inhibition, actives largely listed as inhibitors; 290,000 tested, 0.37% active; further: potency means the concentration at half of the fitted maximal effect; on the % scale 0 is the no-effect control and ±100 the full control effect
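Pyruvate kinase activity monitored as ATP production (luciferase luminescence). Conditions: 0.1 nM enzyme, 0.5 mM PEP, 0.1 mM ADP, 1 h, RT; normalized against uninhibited and no-enzyme wells.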
Giardia FBPA inh: qHTS Assay for Inhibitors of Fructose-1,6-bisphosphate Aldolase from Giardia Lamblia; AID 2451, 2010; 290,000 tested, 0.71% active; Potency, µM (highest dose often 59.6 µM), without a hit: top-dose activity, negative = inhibition, hits mostly inhibitors; purified Giardia FBPA; further: potency means the concentration at half of the fitted maximal effect; on the % scale 0 is the no-effect control and ±100 the full control effect; nearly all actives have a fitted effect of over 55% in size
Target sequence (A8B2U2 whole entry, looked up): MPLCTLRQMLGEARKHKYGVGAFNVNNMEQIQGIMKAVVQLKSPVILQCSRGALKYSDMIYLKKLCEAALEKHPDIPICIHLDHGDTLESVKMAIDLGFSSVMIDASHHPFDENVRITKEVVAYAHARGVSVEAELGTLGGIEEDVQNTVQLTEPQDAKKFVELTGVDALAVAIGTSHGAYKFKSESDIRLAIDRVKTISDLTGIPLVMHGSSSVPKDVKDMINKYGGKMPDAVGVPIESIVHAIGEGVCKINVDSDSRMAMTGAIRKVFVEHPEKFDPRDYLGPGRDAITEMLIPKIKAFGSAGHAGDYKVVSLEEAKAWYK
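40 nM FBPA preincubated 10 min at RT with compound (up to 57.5 uM final), then substrate plus GAPDH/TPI/NAD/arsenate coupling and diaphorase/resazurin added. Fluorescence read after 20 min at RT, 525/598 nm.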
Sm TGR inh: qHTS Assay for the Inhibitors of Schistosoma Mansoni Peroxiredoxins; Schistosoma mansoni thioredoxin glutathione reductase (TGR), Q962Y6; purified TGR, DTNB reduction, TNB absorbance 405 nm; Potency, µM (highest dose often 114 µM), for the others: top-dose activity change, negative = inhibition, most hits filed as inhibitors; 360,000 tested, 3% active; further: potency means the concentration at half of the fitted maximal effect; on the % scale 0 is the no-effect control and ±100 the full control effect; nearly all actives have a fitted effect of over 60% in size
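First, TGR (20 nM dispensed) and NADPH were mixed with compound. Second, a 15 min room-temperature incubation followed. Third, further NADPH and then DTNB were added to start the reaction. Finally, TNB absorbance was monitored kinetically.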
TbPYK inhibitor: qHTS of Trypanosoma Brucei Inhibitors; pyruvate kinase (Trypanosoma brucei), Q57TT1; TbPYK enzyme, Kinase-Glo Plus ATP luminescence, 45 min; Potency, µM (series often up to 76.8 µM), without a hit: at the highest dose activity, negative = inhibition, most hits filed as inhibitors; 410,000 tested, 0.12% active; further: potency means the concentration at half of the fitted maximal effect; on the % scale 0 is the no-effect control and ±100 the full control effect; nearly all actives have a fitted effect of over 50% in size
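Glycolytic pyruvate kinase of T. brucei was incubated with substrate, test compound and 130 uM ADP for 45 minutes at room temperature. Luminescent Kinase-Glo Plus signal was measured after 10 minutes.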
Numbers without * were called inactive; ? = inconclusive; nt = not tested or not shown; [ ] = dose if it differs, or a comment. Unless noted, the call rests on the fitted dose curve; in most records, active means well fitted curve in the direction sought with a large enough effect; inconclusive means small, poorly fitted or top-dose-only effect, or another doubt; inactive means no such curve, though single readings can be large; an effect the other way counts as inactive or inconclusive.

SMILES	CHX counter	Shiga toxin inh	LmPK inhibitor	Giardia FBPA inh	Sm TGR inh	TbPYK inhibitor
O=C(CCC1CCCC1)N1CCc2c([nH]c3ccccc23)C1c1ccc(Cl)cc1 (configuration not stated)	nt	nt	nt	nt	14%	3%
Cc1ccc(CS(=O)Cc2ccc(C(=O)NC3CCCC(C)C3C)o2)cc1 (configuration not stated)	-3	-7	-2%	7%	35µM*	5%
COc1cc(C(=O)Nc2ccc3c(c2)nc(C)n3C)cc(OC)c1OC	12	12	-1%	-6%	9%	4%
COC(=O)CC1C(C)(C)C(OC(C)=O)C2CC3C4CC(=O)OC(c5ccoc5)[C@]4(C)CCC3[C@@]1(C)C2=O (some centres not stated)	nt	nt	nt	-1%	nt	nt
Cc1ccc2c(c1)c1c(c(=O)n(-c3ccccc3C)c(=O)n1CC(=O)NCc1ccccc1)n2C	nt	nt	nt	nt	-1%	-3%
CCOC(=O)C(=O)N(C)c1c(CC)nc2c(OCc3ccccc3OC)cccn12	nt	nt	nt	nt	nt	2%
C=CC1=C2C=C(C3CC3)N(CCOC)C=C2C(=O)C(C)(OC(=O)c2ccco2)C1=O (configuration not stated)	nt	nt	-3%[11.5 µM]	?	nt	nt
COc1ccccc1/C=C/c1nc(C#N)c(NC2CCCCC2)o1	nt	nt	nt	nt	-19%	0%
CCCC[C@H]1C[C@@H]1[C@@H]1N(P(=O)(c2ccccc2)c2ccccc2)[C@](CO)(c2ccccc2)CC12CC2	nt	nt	nt	-1%	nt	nt
O=C(COc1ccccc1)Nc1nnc(SCc2cc(=O)c3ccccc3[nH]2)s1	nt	nt	nt	nt	-8%	?
O=C(Nc1cc2c(cc1Cl)OCCCO2)c1ccco1	80*	105*	-1%	3%	-2%	2%
COc1cccc2oc3cc(C#CC4(O)CCCCC4)ccc3c(=O)c12	35*	58*	0%	12%	-28%	-8%
COc1ccccc1NC(=O)c1ccc(NC(=O)c2nc3nccc(C)n3n2)cc1	nt	nt	nt	nt	-5%	-1%
CC(CC=O)CCCC(C)(C)O (configuration not stated)	nt	nt	nt	nt	nt	-10%
CCNC(=O)c1c(NC(=O)Cc2coc3ccc(CC)cc23)sc2c1CCCC2	nt	nt	nt	nt	5%	-13%
C/C(=N\NC(=O)Cc1ccc(Cl)cc1)c1cccc(NC(=O)c2cccnc2)c1	3	-6	-15%	nt	1%	5%
O=C(Nc1ccc(C2SCCS2)cc1)c1ccccc1	60*	136*	-29%	-8%	1%	-14%
COc1cc(/C=N/NC(=O)c2ccc3c(c2)OCO3)ccc1O	63*	81*	6%	-9%	-3%	2%
CCc1ccc(NC(=O)Nn2cnnc2)cc1	17*	24	1%	nt	-6%	-2%
CN(C)c1ccc(NC(=O)Cc2ccccc2)c2ccccc12	15*	33	0%	-4%	4%	0%
O=C(COC(=O)c1c(F)cccc1F)Nc1ccc2c(c1)OCO2	nt	nt	nt	nt	-1%	7%
COC(=O)c1c(C)oc(C)c1S(=O)(=O)N(Cc1ccccc1)C(C)C	1	4	5%	2%	32µM*	-3%
O=C(NN1C(=O)c2ccccc2NC1c1ccccn1)c1ccccc1 (configuration not stated)	13*	24*	2%	-3%	5%	-2%
Cc1nc(C(F)(F)F)ccc1C(=O)N1CCC(C)(C(=O)NS(=O)(=O)C2CC2)C1 (configuration not stated)	nt	nt	nt	nt	nt	-3%
CCc1nc2ccc(C(=O)NCCN3CCNC3=O)cn2c1N(CC)CCOC	nt	nt	nt	nt	nt	1%
SMILES	CHX counter	Shiga toxin inh	LmPK inhibitor	Giardia FBPA inh	Sm TGR inh	TbPYK inhibitor
CCCCc1ccc(NC(=O)Cn2nnc3sc4c(c3c2=O)CCC(C)C4)cc1 (configuration not stated)	nt	nt	nt	nt	10%	0%
COc1ccc(NC(=S)NC(=O)c2csnn2)cc1	1	12	3%	-20%	0%	-4%
CC1=C(C)C(=O)C(N2CCOCC2)=CC1=O	-1	30	-21%	1.4µM*	-20%	-3%
NC1=NC(=O)C(=Cc2ccccc2)S1	nt	nt	nt	nt	nt	-10%
Cc1cc(N2CCCCC2)n2ncc(-c3ccccc3)c2n1	60*	61	-2%	-9%	-1%	2%
Cc1ccc(NCc2n[nH]c(=S)n2-c2cccc(Cl)c2)cc1	-3	2	?	0%	6%	3.5µM*
CCCCN(C=O)c1c(CC)nc2ccc(C(=O)N(C)Cc3ccccc3)cn12	nt	nt	nt	nt	nt	4%
COc1cccc(N2CCN(C3CC(=O)N(c4cccc(Cl)c4)C3=O)CC2)c1 (configuration not stated)	-3	-5	6%	-3%	45µM*	-10%
CCNc1ccc(C(=O)O)cc1N	32*	61*	2%	-18%	-6%	-13%
O=C(CCCc1ccccc1)Nc1ccccc1[N+](=O)[O-]	37*	27*	-2%	-1%	-2%	?
CN(C)/C=C1/Oc2c(ccc3ccccc23)C1=O	18	26	1%	3%	-1%	1%
Cc1cc(C)c2oc(-c3ccc(C)c(NC(=S)NC(=O)c4cccs4)c3)nc2c1	17*	39*	0%	-7%	16%	4%
Cc1ccc(S(=O)(=O)NCC(=O)N(CC(=O)NCC2CCCO2)Cc2ccccc2)cc1 (configuration not stated)	-2	41	6%	3%	-28%	-3%
CCOC(=O)c1ccc(-n2c(CCC(=O)O)ccc2-c2cccs2)cc1	6	24	1%	?	5.6µM*	?
O=C1c2ccccc2C(=O)N1CCN1CCc2ccccc21	37*	94*	-4%	-2%	-14%	-1%
O=C(Nc1ccc2c(c1)C(=O)OC2)c1ccccc1Cl	26*	23	5%	-8%	7%	-7%
Nc1nc(Nc2cccc(F)c2)nc(NCCO)c1[N+](=O)[O-]	7	-2	8%	0%	-3%	-2%
CCOc1cc(C2C(C(=O)N3CCCCC3)=C(C)NC3=C2C(=O)CCC3)cc(Br)c1O (configuration not stated)	-3	16	2%	-24%	25µM*	-9%
CCOc1ccc(/C=N/Nc2nc(C)cs2)c(O)c1	49*	58*	-7%	-1%	-15%	-13%
Cc1cc2ncn(-c3ncccc3[N+](=O)[O-])c2cc1C	10	-1	-10%	-1%	45µM*	0%

Screening data (PubChem BioAssay)
